The supplement of paper PMC10849652
Targets with a hit are over-represented here; the source holds about 7,900 in all. About 0.6% of all pairs of compound and target were hits.

Assays:
Assay in all cases: log2 fold change, soluble protein after heating vs DMSO (PISA); higher = thermal stabilisation; K562 cells, 10 uM, 30 min; active = over 0.2 and 3.5 SD of the protein, either way, in both replicates (recomputed)
[1] = compound: NC(=O)Nc1cc(-c2cccc(F)c2)sc1C(=O)N[C@H]1CCCNC1
Procedure, shortened: (§1)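 K562 cells at 2×10^6 cells/mL were treated with 10 μM compound for 30 min. Aliquots were heated for 3 min across 48°C-58°C, pooled, and extracted in PBS with 0.5% NP-40 at 4°C; soluble protein was the supernatant after 21,000xg for 90 min. Soluble protein was quantified by TMTpro 16plex LC-MS/MS with channel sums equalised, and reported as log2 fold change in thermal stability against DMSO controls, with values from duplicates.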

[2] = compound: NC(=O)c1cnc(N[C@@H]2CCCC[C@@H]2N)nc1Nc1cccc(-n2nccn2)c1
Procedure, shortened: as §1

[3] = compound: NC1(c2ccc(-c3nc4ccn5c(=O)[nH]nc5c4cc3-c3ccccc3)cc2)CCC1
Procedure, shortened: as §1

[4] = compound: NCC(=O)Nc1ccc(-n2nc(C(F)(F)F)cc2-c2ccc3c(ccc4ccccc43)c2)cc1
Procedure, shortened: as §1

entinostat = compound: Nc1ccccc1NC(=O)c1ccc(CNC(=O)OCc2cccnc2)cc1 [entinostat]
Procedure, shortened: as §1

vorinostat = compound: O=C(CCCCCCC(=O)Nc1ccccc1)NO [vorinostat]
Procedure, shortened: as §1

citarinostat = compound: O=C(CCCCCCNC(=O)c1cnc(N(c2ccccc2)c2ccccc2Cl)nc1)NO [citarinostat]
Procedure, shortened: as §1

silmitasertib = compound: O=C(O)c1ccc2c(c1)nc(Nc1cccc(Cl)c1)c1ccncc12 [silmitasertib]
Procedure, shortened: as §1

[5] = compound: O=C1NC(=O)C(c2cnc3ccccn23)=C1c1cn2c3c(cc(F)cc13)CN(C(=O)N1CCCCC1)CC2
Procedure, shortened: as §1

[6] = compound: c1cc(OCCN2CCCCC2)cc(-c2n[nH]c3ccc(-c4nnc[nH]4)cc23)c1
Procedure, shortened: as §1

entospletinib = compound: c1cn2cc(-c3ccc4cn[nH]c4c3)nc(Nc3ccc(N4CCOCC4)cc3)c2n1 [entospletinib]
Procedure, shortened: as §1

Measured: log2 fold change

BOP1 (UniProt Q14137)
inactive: [1] 0.002 | [2] -0.027 | [3] 0.04 | [4] -0.018 | entinostat -0.004 | vorinostat 0.107 | citarinostat 0.035 | silmitasertib 0.038 | [6] -0.073 | entospletinib -0.063
active: [5] -0.351

ARFGAP2 (UniProt Q8N6H7)
inactive: [1] -0.007 | [2] -0.097 | [3] -0.08 | [4] -0.014 | entinostat 0.037 | vorinostat -0.017 | citarinostat 0.015 | silmitasertib 0.017 | [5] -0.016 | [6] -0.035 | entospletinib 0.007

ATP7B (UniProt P35670)
inactive: [1] -0.051 | [2] -0.139 | [3] -0.111 | [4] -0.15 | entinostat -0.003 | vorinostat 0.035 | citarinostat 0.005 | silmitasertib 0.036 | [5] -0.036 | [6] -0.023 | entospletinib 0.012

ALG11 (UniProt Q2TAA5)
inactive: [1] -0.052 | [2] 0.032 | [3] -0.093 | [4] -0.019 | entinostat 0.01 | vorinostat -0.038 | citarinostat 0.039 | silmitasertib 0.008 | [5] -0.002 | [6] -0.08 | entospletinib -0.005

APPL1 (UniProt Q9UKG1)
inactive: [1] -0.032 | [2] -0.012 | [3] -0.023 | [4] -0.043 | entinostat -0.053 | vorinostat 0.009 | citarinostat 0.04 | silmitasertib 0.022 | [5] -0.046 | [6] 0.07 | entospletinib 0.027

ACBD6 (UniProt Q9BR61)
Sequence of UniProt Q9BR61 (Q9BR61 whole entry, looked up): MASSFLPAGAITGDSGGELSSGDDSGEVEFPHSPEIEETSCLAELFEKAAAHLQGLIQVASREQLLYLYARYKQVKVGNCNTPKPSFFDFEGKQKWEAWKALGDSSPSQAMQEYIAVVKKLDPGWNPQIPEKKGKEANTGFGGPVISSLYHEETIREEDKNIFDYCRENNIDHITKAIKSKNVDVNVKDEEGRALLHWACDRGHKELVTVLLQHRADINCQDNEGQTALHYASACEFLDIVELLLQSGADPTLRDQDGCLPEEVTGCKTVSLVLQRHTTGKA
inactive: [1] -0.089 | [2] -0.077 | [3] -0.006 | [4] 0.001 | entinostat -0.048 | vorinostat 0.086 | citarinostat 0.084 | silmitasertib 0.134 | [5] 0.022 | [6] 0.271 | entospletinib 0.035

AKAP8 (UniProt O43823)
inactive: [1] -0.043 | [2] -0.037 | [3] 0.023 | [4] -0.012 | entinostat -0.024 | vorinostat 0.01 | citarinostat 0.002 | silmitasertib -0.13 | [5] -0.1 | [6] -0.043 | entospletinib -0.018

BRD8 (UniProt Q9H0E9)
inactive: [1] 0.008 | [2] -0.107 | [3] 0.038 | [4] -0.014 | entinostat -0.041 | vorinostat -0.125 | citarinostat -0.12 | silmitasertib 0.038 | [5] 0.022 | [6] -0.059 | entospletinib 0.031

ATP13A2 (UniProt Q9NQ11)
Sequence of UniProt Q9NQ11 (Q9NQ11 whole entry, looked up): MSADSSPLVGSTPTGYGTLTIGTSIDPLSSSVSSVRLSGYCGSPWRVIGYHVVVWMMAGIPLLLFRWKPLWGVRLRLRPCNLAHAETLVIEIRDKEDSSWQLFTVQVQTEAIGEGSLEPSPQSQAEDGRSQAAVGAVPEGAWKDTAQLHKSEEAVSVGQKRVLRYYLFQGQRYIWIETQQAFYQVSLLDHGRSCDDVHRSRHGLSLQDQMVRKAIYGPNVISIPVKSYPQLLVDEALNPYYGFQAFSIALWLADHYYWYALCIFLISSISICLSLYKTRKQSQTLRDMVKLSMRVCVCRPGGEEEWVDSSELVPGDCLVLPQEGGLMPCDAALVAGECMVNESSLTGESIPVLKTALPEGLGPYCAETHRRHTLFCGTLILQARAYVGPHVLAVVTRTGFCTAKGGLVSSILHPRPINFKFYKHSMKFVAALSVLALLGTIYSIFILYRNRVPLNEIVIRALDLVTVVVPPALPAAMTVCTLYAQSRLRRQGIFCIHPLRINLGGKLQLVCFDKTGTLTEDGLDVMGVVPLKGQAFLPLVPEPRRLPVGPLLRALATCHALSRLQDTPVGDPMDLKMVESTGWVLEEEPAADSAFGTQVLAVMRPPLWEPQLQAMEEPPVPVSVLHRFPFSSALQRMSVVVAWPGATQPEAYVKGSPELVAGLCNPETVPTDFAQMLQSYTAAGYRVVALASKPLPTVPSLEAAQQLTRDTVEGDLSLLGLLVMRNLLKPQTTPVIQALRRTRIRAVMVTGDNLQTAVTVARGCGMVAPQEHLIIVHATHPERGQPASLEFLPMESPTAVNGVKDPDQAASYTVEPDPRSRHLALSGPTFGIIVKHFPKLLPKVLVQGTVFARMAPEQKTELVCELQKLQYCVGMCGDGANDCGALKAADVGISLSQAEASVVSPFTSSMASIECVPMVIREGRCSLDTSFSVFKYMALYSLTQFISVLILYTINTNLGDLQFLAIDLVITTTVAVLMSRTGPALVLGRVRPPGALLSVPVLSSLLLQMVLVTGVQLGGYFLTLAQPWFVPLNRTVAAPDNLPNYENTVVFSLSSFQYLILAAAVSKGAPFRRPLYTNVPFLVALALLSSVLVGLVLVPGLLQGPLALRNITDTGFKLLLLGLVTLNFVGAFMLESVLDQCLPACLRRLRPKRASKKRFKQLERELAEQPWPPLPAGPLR
active: [3] -0.336
inactive: [1] 0.032 | [2] 0.01 | [4] 0.064 | entinostat -0.005 | vorinostat 0.005 | citarinostat -0.054 | silmitasertib 0.026 | [5] -0.052 | [6] -0.025 | entospletinib -0.115

AAMP (UniProt Q13685)
Sequence of UniProt Q13685 (Q13685 whole entry, looked up): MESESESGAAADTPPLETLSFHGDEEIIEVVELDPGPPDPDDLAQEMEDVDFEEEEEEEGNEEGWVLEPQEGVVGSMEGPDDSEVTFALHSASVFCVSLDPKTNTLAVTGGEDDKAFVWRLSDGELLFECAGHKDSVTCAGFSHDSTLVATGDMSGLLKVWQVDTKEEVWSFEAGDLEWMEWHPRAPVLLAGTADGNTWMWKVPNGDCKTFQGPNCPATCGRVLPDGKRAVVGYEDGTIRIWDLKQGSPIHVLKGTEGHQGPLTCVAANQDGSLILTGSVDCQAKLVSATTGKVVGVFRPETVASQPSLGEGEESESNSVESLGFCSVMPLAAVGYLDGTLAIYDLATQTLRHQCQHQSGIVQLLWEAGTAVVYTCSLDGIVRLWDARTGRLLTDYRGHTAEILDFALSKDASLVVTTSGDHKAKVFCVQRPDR
inactive: [1] -0.006 | [2] -0.05 | [3] -0.005 | [4] -0.018 | entinostat -0.055 | vorinostat 0.015 | citarinostat -0.026 | silmitasertib 0.061 | [5] 0.059 | [6] -0.013 | entospletinib 0.063

ADD3 (UniProt Q9UEY8)
inactive: [1] 0.03 | [2] -0.014 | [3] 0.047 | [4] -0.001 | entinostat -0.051 | vorinostat -0.01 | citarinostat -0.015 | silmitasertib 0.001 | [5] -0.037 | [6] -0.024 | entospletinib 0.046

ADD2 (UniProt P35612)
Sequence of UniProt P35612 (P35612 whole entry, looked up): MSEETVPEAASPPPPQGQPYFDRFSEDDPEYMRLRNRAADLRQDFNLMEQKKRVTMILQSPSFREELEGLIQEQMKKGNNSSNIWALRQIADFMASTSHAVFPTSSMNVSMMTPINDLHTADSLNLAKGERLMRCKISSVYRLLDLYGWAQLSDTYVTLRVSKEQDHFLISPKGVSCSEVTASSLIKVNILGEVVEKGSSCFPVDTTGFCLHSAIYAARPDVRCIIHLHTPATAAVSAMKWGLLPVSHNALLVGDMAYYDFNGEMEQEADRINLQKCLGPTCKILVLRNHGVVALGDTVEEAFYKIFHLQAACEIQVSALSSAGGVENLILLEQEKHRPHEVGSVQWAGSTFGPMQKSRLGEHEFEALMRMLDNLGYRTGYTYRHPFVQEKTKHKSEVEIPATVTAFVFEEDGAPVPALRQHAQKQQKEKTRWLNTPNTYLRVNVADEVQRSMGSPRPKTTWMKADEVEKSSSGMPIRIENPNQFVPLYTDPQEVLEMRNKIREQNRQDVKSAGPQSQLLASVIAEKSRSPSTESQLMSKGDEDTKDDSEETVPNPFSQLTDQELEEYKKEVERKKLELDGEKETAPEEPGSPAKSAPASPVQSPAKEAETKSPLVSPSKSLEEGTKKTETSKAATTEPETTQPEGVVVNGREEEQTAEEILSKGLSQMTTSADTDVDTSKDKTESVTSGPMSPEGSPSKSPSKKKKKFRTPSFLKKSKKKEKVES
inactive: [1] 0.048 | [2] 0.039 | [3] 0.036 | [4] 0.024 | entinostat -0.038 | vorinostat 0.023 | citarinostat 0.024 | silmitasertib -0.054 | [5] -0.092 | [6] 0.013 | entospletinib -0.008

ATP23 (UniProt Q9Y6H3)
Sequence of UniProt Q9Y6H3 (Q9Y6H3 whole entry, looked up): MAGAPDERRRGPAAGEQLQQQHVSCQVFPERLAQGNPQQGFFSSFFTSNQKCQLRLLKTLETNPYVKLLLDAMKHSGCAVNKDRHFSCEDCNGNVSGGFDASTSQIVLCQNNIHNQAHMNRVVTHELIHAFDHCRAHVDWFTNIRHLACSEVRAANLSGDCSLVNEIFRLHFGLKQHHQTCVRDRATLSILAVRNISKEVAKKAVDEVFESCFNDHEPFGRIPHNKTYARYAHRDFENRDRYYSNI
inactive: [1] 0.014 | [2] 0.06 | [3] 0.002 | [4] -0.057 | entinostat -0.012 | vorinostat 0.044 | citarinostat -0.012 | silmitasertib -0.027 | [5] 0.02 | [6] -0.045 | entospletinib 0.077

ACP1 (UniProt P24666)
inactive: [1] -0.079 | [2] -0.24 | [3] -0.002 | [4] -0.199 | entinostat 0.093 | vorinostat 0.01 | citarinostat 0.012 | silmitasertib 0.088 | [5] -0.074 | [6] -0.014 | entospletinib 0.102

ACSL3 (UniProt O95573)
Sequence of UniProt O95573 (O95573 whole entry, looked up): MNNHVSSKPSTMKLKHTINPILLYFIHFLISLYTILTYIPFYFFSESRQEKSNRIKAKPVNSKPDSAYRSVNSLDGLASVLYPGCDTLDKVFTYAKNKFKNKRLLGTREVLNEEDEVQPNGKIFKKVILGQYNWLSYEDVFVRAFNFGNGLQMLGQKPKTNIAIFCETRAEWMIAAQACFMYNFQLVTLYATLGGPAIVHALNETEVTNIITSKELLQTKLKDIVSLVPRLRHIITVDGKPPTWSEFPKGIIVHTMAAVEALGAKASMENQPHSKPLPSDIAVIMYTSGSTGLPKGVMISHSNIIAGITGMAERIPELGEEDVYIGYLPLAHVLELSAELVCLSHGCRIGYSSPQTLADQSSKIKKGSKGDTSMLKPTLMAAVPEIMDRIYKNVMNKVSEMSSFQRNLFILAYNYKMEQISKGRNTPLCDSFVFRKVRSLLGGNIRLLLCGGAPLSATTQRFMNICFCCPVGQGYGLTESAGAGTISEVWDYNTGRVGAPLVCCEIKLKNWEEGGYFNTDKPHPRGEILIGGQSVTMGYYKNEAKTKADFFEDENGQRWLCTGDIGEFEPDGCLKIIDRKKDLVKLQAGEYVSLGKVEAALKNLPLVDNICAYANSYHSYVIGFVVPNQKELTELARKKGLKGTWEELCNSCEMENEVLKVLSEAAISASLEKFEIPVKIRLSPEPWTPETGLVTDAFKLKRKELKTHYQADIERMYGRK
inactive: [1] 0.009 | [2] -0.041 | [3] -0.095 | [4] -0.042 | entinostat 0.047 | vorinostat 0.049 | citarinostat 0.047 | silmitasertib 0.074 | [5] -0.045 | [6] 0.028 | entospletinib -0.06

AGO1 (UniProt Q9UL18)
inactive: [1] 0.108 | [2] 0.011 | [3] 0.049 | [4] 0.073 | entinostat -0.012 | vorinostat -0.05 | silmitasertib 0.12 | [5] -0.067 | [6] -0.413 | entospletinib -0.2
active: citarinostat 0.439

ALG3 (UniProt Q92685)
inactive: [1] -0.039 | [2] -0.037 | [3] -0.006 | [4] 0.045 | entinostat 0.172 | vorinostat -0.046 | citarinostat -0.051 | silmitasertib 0.034 | [5] -0.055 | [6] -0.027 | entospletinib 0.049

BRD4 (UniProt O60885)
active: vorinostat -0.463
inactive: [1] -0.031 | [2] -0.096 | [3] -0.112 | [4] -0.119 | entinostat -0.097 | citarinostat -0.123 | silmitasertib 0.024 | [5] -0.129 | [6] 0.028 | entospletinib 0.065

ACSL4 (UniProt O60488)
inactive: [1] -0.087 | [2] -0.097 | [3] -0.057 | [4] -0.023 | entinostat 0.081 | vorinostat 0.029 | citarinostat 0.044 | silmitasertib 0.149 | [5] 0.003 | [6] 0.017 | entospletinib 0.009

ATG4B isoform 2 (UniProt Q9Y4P1)
inactive: [1] 0.08 | [2] -0.104 | [3] -0.401 | [4] -0.151 | entinostat 0.154 | vorinostat 0.268 | citarinostat 0.005 | silmitasertib 0.003 | [5] -0.093 | [6] -0.023 | entospletinib 0.11

BZW2 (UniProt Q9Y6E2)
Sequence of UniProt Q9Y6E2 (Q9Y6E2 whole entry, looked up): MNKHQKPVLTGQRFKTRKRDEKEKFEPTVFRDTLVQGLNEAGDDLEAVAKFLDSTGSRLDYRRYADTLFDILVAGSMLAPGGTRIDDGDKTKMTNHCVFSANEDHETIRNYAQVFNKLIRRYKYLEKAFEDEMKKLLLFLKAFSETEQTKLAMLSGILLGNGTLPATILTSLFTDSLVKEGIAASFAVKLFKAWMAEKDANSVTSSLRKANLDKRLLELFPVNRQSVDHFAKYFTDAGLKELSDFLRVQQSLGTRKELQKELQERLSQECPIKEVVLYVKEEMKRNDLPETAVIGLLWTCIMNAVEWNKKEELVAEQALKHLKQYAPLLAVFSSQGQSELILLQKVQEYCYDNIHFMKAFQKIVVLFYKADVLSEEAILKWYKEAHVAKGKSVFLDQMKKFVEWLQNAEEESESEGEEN
inactive: [1] 0.019 | [2] -0.055 | [3] -0.225 | [4] -0.066 | entinostat 0.047 | vorinostat -0.003 | citarinostat 0.044 | silmitasertib -0.001 | [5] -0.044 | [6] -0.069 | entospletinib 0.002

BLOC1S3 (UniProt Q6QNY0)
inactive: [1] 0.057 | [2] 0 | [3] -0.014 | [4] -0.023 | entinostat -0.06 | vorinostat 0.039 | citarinostat -0.018 | silmitasertib 0.006 | [5] -0.013 | [6] -0.014 | entospletinib -0.079

ATP1A4 (UniProt Q13733)
inactive: [1] 0.023 | [2] 0.069 | [3] 0.059 | [4] -0.03 | entinostat -0.001 | vorinostat -0.002 | citarinostat 0.121 | silmitasertib 0.007 | [5] 0.176 | [6] -0.088 | entospletinib -0.065

BCCIP (UniProt Q9P287)
Sequence of UniProt Q9P287 (Q9P287 whole entry, looked up): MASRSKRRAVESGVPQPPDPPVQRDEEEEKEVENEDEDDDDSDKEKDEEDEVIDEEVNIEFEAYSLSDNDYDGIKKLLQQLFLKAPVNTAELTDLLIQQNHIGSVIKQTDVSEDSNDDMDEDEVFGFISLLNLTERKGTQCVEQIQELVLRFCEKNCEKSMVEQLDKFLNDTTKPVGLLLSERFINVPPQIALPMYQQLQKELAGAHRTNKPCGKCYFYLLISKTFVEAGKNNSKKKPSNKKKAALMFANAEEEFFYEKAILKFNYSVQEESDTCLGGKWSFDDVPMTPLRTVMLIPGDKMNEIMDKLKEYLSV
inactive: [1] 0.023 | [2] -0.008 | [3] -0.006 | [4] -0.04 | entinostat -0.052 | vorinostat 0.045 | citarinostat 0.022 | silmitasertib 0.049 | [5] -0.012 | [6] -0.079 | entospletinib -0.036

APAF1 (UniProt O14727)
inactive: [1] 0.016 | [2] 0.033 | [3] -0.116 | [4] -0.104 | entinostat 0.031 | vorinostat 0.048 | citarinostat 0.093 | silmitasertib -0.116 | [5] -0.062 | [6] -0.016 | entospletinib -0.099

AGPS (UniProt O00116)
Sequence of UniProt O00116 (O00116 whole entry, looked up): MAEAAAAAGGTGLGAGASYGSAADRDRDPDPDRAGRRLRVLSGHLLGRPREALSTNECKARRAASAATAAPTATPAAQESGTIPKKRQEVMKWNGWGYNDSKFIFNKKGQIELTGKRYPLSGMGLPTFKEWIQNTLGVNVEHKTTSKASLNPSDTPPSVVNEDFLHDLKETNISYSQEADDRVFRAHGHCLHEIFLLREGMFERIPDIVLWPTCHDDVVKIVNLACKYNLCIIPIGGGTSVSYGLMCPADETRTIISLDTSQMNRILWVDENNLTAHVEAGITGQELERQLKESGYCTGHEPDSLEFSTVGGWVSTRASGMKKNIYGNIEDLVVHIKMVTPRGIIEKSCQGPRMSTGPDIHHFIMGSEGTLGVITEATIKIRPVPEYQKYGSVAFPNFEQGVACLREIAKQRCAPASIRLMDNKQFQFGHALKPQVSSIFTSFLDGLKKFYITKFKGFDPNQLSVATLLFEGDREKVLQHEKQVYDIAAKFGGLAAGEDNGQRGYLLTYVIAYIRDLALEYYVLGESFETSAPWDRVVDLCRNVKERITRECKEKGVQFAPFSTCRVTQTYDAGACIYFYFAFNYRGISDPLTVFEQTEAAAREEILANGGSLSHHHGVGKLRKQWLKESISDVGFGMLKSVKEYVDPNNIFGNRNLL
inactive: [1] -0.013 | [2] 0.007 | [3] -0.112 | [4] 0 | entinostat 0.023 | vorinostat 0.045 | citarinostat 0.058 | silmitasertib 0.011 | [5] -0.107 | [6] -0.011 | entospletinib 0.008

ATP5ME (UniProt P56385)
inactive: [1] 0.003 | [2] -0.007 | [3] 0.057 | [4] -0.04 | entinostat 0.026 | vorinostat -0.027 | citarinostat -0.007 | silmitasertib -0.008 | [5] -0.037 | [6] -0.039 | entospletinib 0.027
